Assay results taken from PubChem BioAssay (NCI).
About 83,000 compounds went through this panel and 20% of them were active in at least one assay; those are over-represented in the sample as a whole.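 Results are percent growth after 48 hours of single-concentration exposure. 100 means growth as in untreated cells, lower positive values show inhibition; negative values down to -100 show cell death.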 Activity calls are given as the source filed them. The calls were made as follows: active = growth percent below 10; inactive = the rest.

test system: MDA-MB-468 breast; test: NCI-60 one-dose screen, 48 h (100 = growth as untreated, 0 = no growth, -100 = all killed); details: 10 µM unless noted

Compound | growth
Cc1ccc(C(=O)NN)cc1 | 106% (inactive)
CCOC(=O)c1c(C=O)nc2ccccc2c1/C=C/c1ccc(Cl)cc1 | 102% (inactive)
N=C(N)c1ccc(-c2ccc(-c3ccc(Cl)c(Cl)c3)s2)nc1 | -65.4% (active)
CC(=O)c1sc(Nc2cccc(Nc3nc(C)c(C)s3)c2)nc1C | 55% (inactive)
Cn1ccnc1C(=O)/C=C/c1ccc(NC(=O)Nc2ccccc2)cc1 | -45.8% (active)
CCCCCCNC(=O)Oc1ccc(/C(=C(/C)Cc2ccc(OC)cc2)c2ccc(OCCN3CCCCC3)cc2)cc1 | 88.6% (inactive)
CC(=O)c1cc2c(N)c(C(=O)Nc3ccccc3)sc2nc1C | 24.3% (inactive)
CCOC(=O)c1c2c(n3ccc(NC(=O)CCN4CCCCC4)cc13)C(=O)c1ncccc1C2=O | 83.1% (inactive)
O=[N+]([O-])c1ccc(-c2noc(-c3cccs3)n2)cc1 | 56.6% (inactive)
CCCc1cc2c(cc1CN(Cc1cc3c(cc1CCC)OCO3)C(=N)OCC)OCO2 | 60.8% (inactive)
CCN(CC)CCOc1ccc(C(=C(C)c2ccc(OC)cc2)c2ccc(OCCN(CC)CC)cc2)cc1 | -70.1% (active)
COc1cccc(N=CNc2cccc(OC)c2)c1 | 107% (inactive)
O=C(C1=Cc2cc3ccccc3n2Cc2cnnn21)c1ccc(O)cc1 | 62.2% (inactive)
Cc1cccc(Oc2ccc(Nc3ncnc4ccc(NC(=O)CNCCO)cc34)cc2Cl)c1 | -21.9% (active)
Nc1ncn([C@@H]2O[C@H](CO)[C@@H](O)C2(F)F)c(=O)n1 | 71.4% (inactive)
